In PubChem BioAssay AID2499 (National Center for Advancing Translational Sciences (NCATS), 2010):
Records with an inconclusive call do not appear. Calls of active or inactive are those of the source. Calls come from the whole dose curve; as a rule, active = well fitted inhibition curve with a large enough effect; inconclusive = small, poorly fitted or top-dose-only effect; inactive = flat fitted curve, though single readings scatter.

target: Galactokinase (Homo sapiens) (UniProt P51570); assay: Confirmation Assay for Inhibitors of Human Galactokinase (GALK): probe SAR; conditions: purified GALK, Kinase-Glo ATP depletion luminescence; series mostly up to 115 µM
Source text: NIH Molecular Libraries Probe Production Centers Network [MLPCN] NIH Chemical Genomics Center [NCGC] MLPCN Grant: R03 MH085689-01 Assay Submitter (PI): Kent Lai (University of Utah School of Medicine, 50 N Mario Capecchi Drive, Salt Lake City, UT 84132) NCGC Assay Overview Inherited deficiency of galactose-1-phosphate uridyltransferase (GALT) can result in a potentially lethal disorder called Classic Galactosemia (OMIM 230400). Several lines of evidence indicate that an elevated level of galactose-1-phosphate (gal-1-p), the product of galactokinase (GALK), is a major, if not sole, pathogenic mechanism in patients with classic galactosemia. Therefore, finding inhibitors of GALK is a potential novel therapy for this inherent metabolic disease and is the long term goal of this project. Active compounds observed in the qHTS GALK assay (AID: 1868) were cherry picked and re-screened for validation. GALK (provided by Kent Lai) was assayed using ATP and D-(+)-Galactose (Sigma-Aldrich cat# G0750) as substrates. Promega Kinase-Glo Plus (cat# V3774) technology was used to detect the residual ATP following kinetic reaction. Briefly, the Kinase-Glo Plus contains Ultra-Glo [1] luciferase and D-luciferin which generates a bioluminescence signal from the remaining ATP. Kinase reactions with and without GALK were used as negative and positive controls together with Protein Tyrosine Phosphatase CD45 inhibitor (EMD Bioscience cat# 540215) which is shown to inhibit GALK activity.
NCGC Assay Protocol Summary: Three uL/well of ATP-buffer solution (35 uM ATP, 20mM HEPES pH8.0, 5 mM MgCl2, 60 mM NaCl, 1 mM DTT, 0.01% BSA final concentration) was dispensed into 1536-well, assay plates (Greiner, solid white medium-binding plates) with Aurora Discovery BioRAPTR Flying Reagent Dispenser (FRD; Beckton-Dickenson). Compound and control solution (23 nL) was transferred to the assay plate using the Kalypsys 1536-pin tool apparatus. One uL/well GALK-galactose solution (5 nM GALK, 100 uM galactose, 20 mM HEPES pH8.0, 5 mM MgCl2, 60 mM NaCl, 1 mM DTT, 0.01% BSA final concentration) was then added using the FRD yielding a total kinase reaction volume of 4 uL/ well. After 1 hour of room temperature incubation, 4 uL Kinase-Glo Plus reagent was added for a final assay volume of 8 uL/well. Luminescence was detected with the ViewLux plate reader (Perkin Elmer, Waltham, MA) after 2 min incubation using a 1 sec exposure time and 2x binning.

Chain of Galactokinase (Homo sapiens) (P51570 whole entry, looked up): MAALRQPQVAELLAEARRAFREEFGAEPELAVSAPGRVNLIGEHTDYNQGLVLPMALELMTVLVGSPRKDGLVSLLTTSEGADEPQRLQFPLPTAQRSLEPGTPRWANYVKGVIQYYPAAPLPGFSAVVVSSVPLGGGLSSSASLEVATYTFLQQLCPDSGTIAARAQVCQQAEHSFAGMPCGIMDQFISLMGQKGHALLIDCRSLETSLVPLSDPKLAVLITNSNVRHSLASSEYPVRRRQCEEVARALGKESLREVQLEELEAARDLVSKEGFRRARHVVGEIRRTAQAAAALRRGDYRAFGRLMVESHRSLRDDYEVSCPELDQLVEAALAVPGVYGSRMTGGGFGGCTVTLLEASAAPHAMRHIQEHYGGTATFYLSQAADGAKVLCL

Q: Which Potency does the source give for O=C1CCCC2=C1C1(CCCC1)N=C(Nc1nc3cc(Br)ccc3o1)N2 here?
A: Its Potency is 7.49 µM (active).

Q: O=C1CCCC2=C1C1(CCCC1)N=C(Nc1nc3cc(Cl)ccc3o1)N2 was tested. Which Potency did it give?
A: The Potency was 6.68 µM (active).

Q: How did the Potency turn out when CC1(C)CC(=O)C2=C(C1)NC(Nc1nc3ccccc3o1)=NC21CCCC1 was run?
A: The Potency was 6.68 µM (active).

Q: O=C1CCC2=C1C1(CCCC1)N=C(Nc1nc3ccccc3o1)N2 was tested. Which Potency did it give?
A: The Potency was 11.9 µM (active).

Q: With O=C1CCCC2=C1[C@@]1(CCC(c3ccccc3)C1)N=C(Nc1nc3ccccc3o1)N2 (some centres undefined) as the compound, how does the Potency read?
A: The Potency was “inactive”.

Q: Which Potency does the source give for COc1ccccc1C1N=C(Nc2nc3ccccc3o2)NC2=C1C(=O)CC(C)(C)C2 (centres undefined) here?
A: Its Potency is “inactive”.

Q: For O=C1CCCC2=C1C1(CCCC1)N=C(Nc1nc3cc4ccccc4cc3o1)N2, which Potency is on record?
A: The Potency was “inactive”.

Q: How did the Potency turn out when CCC1CCC2(C1)N=C(Nc1nc3ccccc3o1)NC1=C2C(=O)CCC1 (centres undefined) was run?
A: The Potency was “inactive”.

Q: How did the Potency turn out when Cc1ccc2oc(NC3=NC4(CCCC4)C4=C(CCCC4=O)N3)nc2c1 was run?
A: Its Potency is 5.95 µM (active).

Q: Which Potency does the source give for O=C1CCC2=C1C(c1ccccc1Cl)N=C(Nc1nc3ccccc3o1)N2 (centres undefined) here?
A: The Potency was 11.9 µM (active).

Q: How did the Potency turn out when Cn1c(NC2=NC3(CCCC3)C3=C(CCCC3=O)N2)nc2ccccc21 was run?
A: Its Potency is “inactive”.

Q: How did the Potency turn out when CC1(C)CC(=O)C2=C(C1)NC(Nc1nc3ccccc3o1)=NC2c1cccc(O)c1 (centres undefined) was run?
A: The Potency was 21.1 µM (active).

Q: How did the Potency turn out when COc1cccc(C2N=C(Nc3nc4ccccc4o3)NC3=C2C(=O)CC(C)(C)C3)c1 (centres undefined) was run?
A: The Potency was 37.5 µM (active).

Q: O=C1CCCC2=C1C1(CCS(=O)(=O)C1)N=C(Nc1nc3ccccc3o1)N2 (centres undefined) was tested. Which Potency did it give?
A: Its Potency is 6.68 µM (active).

Q: With O=C1CCCC2=C1C1(CCSCC1)N=C(Nc1nc3ccccc3o1)N2 as the compound, how does the Potency read?
A: The Potency was 1.06 µM (active).

Q: Cc1ccc(C2N=C(Nc3nc4ccccc4o3)NC3=C2C(=O)CC(C)(C)C3)cc1 (centres undefined) was tested. Which Potency did it give?
A: Its Potency is “inactive”.

Q: Which Potency does the source give for O=C1CCCC2=C1C1(CCC1)N=C(Nc1nc3ccccc3o1)N2 here?
A: The Potency was 18.8 µM (active).

Q: For CC1(C)N=C(Nc2nc3ccccc3o2)NC2=C1C(=O)CCC2, which Potency is on record?
A: Its Potency is 47.3 µM (active).

Q: Cc1nc(Nc2nc3ccccc3o2)nc2c1C(=O)CC(C)(C)C2 was tested. Which Potency did it give?
A: The Potency was “inactive”.

Q: Which Potency does the source give for O=C1CC(c2ccccc2)CC2=C1C1(CCCCC1)N=C(Nc1nc3ccccc3o1)N2 (centres undefined) here?
A: Its Potency is “inactive”.

Q: COc1ccc(C2N=C(Nc3nc4ccccc4o3)NC3=C2C(=O)CC(C)(C)C3)cc1 (centres undefined) was tested. Which Potency did it give?
A: Its Potency is “inactive”.

Q: With O=C1CCCC2=C1C(c1ccc(Cl)cc1)N=C(Nc1nc3ccccc3o1)N2 (centres undefined) as the compound, how does the Potency read?
A: Its Potency is “inactive”.

Q: With O=C1CCCC2=C1C(c1ccccc1Cl)N=C(Nc1nc3ccccc3o1)N2 (centres undefined) as the compound, how does the Potency read?
A: Its Potency is 0.595 µM (active).

Q: Which Potency does the source give for CC1CCC2(C1)N=C(Nc1nc3ccccc3o1)NC1=C2C(=O)CCC1 (centres undefined) here?
A: The Potency was 11.9 µM (active).

Q: Which Potency does the source give for CC1(C)CC(=O)C2=C(C1)NC(Nc1nc3ccccc3o1)=NC2c1cccc(F)c1 (centres undefined) here?
A: Its Potency is “inactive”.

Q: CC1(C)CC(=O)C2=C(C1)NC(Nc1nc3ccccc3o1)=NC2c1ccccc1Cl (centres undefined) was tested. Which Potency did it give?
A: The Potency was 8.41 µM (active).

Q: O=C1CCCC2=C1C1(CCCCC1)N=C(Nc1nc3ccccc3o1)N2 was tested. Which Potency did it give?
A: The Potency was 13.3 µM (active).

Q: With O=C1CCCC2=C1C1(CCCC1)N=C(Nc1nc3ccccc3n1Cc1ccccc1)N2 as the compound, how does the Potency read?
A: Its Potency is “inactive”.

Q: Which Potency does the source give for O=C1CCCC2=C1C1(CCSC1)N=C(Nc1nc3ccccc3o1)N2 (centres undefined) here?
A: Its Potency is 2.66 µM (active).
